Source: PubChem (National Center for Advancing Translational Sciences (NCATS))
Pf Dd2 growth: Plasmodium falciparum Dd2 growth inhibition | P. falciparum Dd2 growth, SYBR Green, 72 h | Potency, µM (highest dose often 28.9 µM), for the others: at the highest dose activity, negative = inhibition, actives largely listed as inhibitors | 120,000 compounds, 4.3% hits | AID 1347417; active means well fitted inhibition curve with a large enough effect;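 further: plate controls were DMSO vehicle for no effect and reference drug for full effect; nearly all actives have a fitted effect of over 65% in size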
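Readout: SYBR Green fluorescence, 485 nm excitation, 535 nm emission, after ~16 h lysis at 37C. Before that, Dd2-infected red cells (2.5% hematocrit) grew 72 h with compound, 29 uM top final concentration.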
Active calls of the source: *; i = inactive; ! = repeats disagree; [ ] = another dose, or the depositor's remark. The entries come from a sample that favours hits as a whole. Potency means the concentration at half of the fitted maximal effect.

SMILES	Pf Dd2 growth
CN(C)c1ccc(C(CNS(=O)(=O)c2ccc(F)cc2)N2CCCC2)cc1 (configuration not stated)	296.8%[5.79 µM]
COc1cccc(CNC(=O)[C@@H]2C[C@@H](O)CN2C2CCN(C(=O)c3cc(C)nn3C)CC2)c1	-2.5%
Cc1cc(C)c(-c2n[nH]c3c2C(c2ccccc2F)N(Cc2ccco2)C3=O)c(O)c1 (configuration not stated)	3.98µM*
CCCc1noc(-c2ccc(N3CCCCC3)c([N+](=O)[O-])c2)n1	21.8%
CC(C)(O)CCc1cccc(C(=O)NCCCc2nc3ccccc3o2)c1	-22.0%
CCN(CC)C(=O)c1sc2c(c1C)c(=O)n(-c1ccccc1)c(=O)n2Cc1c(C)cc(C)cc1C	10µM*
COCc1cc(C[C@@H]2C[C@H](NC3CCN(C(C)=O)CC3)C2(C)C)no1	-15.6%[44.1 µM]
COc1ccc(CN2CCC3(Cc4ccccc4NC3=O)C2)cc1 (configuration not stated)	10µM*
CC(=O)Nc1ccc(CN2CCC3(CC2)CC(=O)Nc2ccccc2O3)cc1	-22.7%
CC(C)(C)c1cc(C[C@H]2CNCC[C@H]2CC(=O)N2CCC(Cc3ccccc3)CC2)no1	7.94µM*
OC[C@]12CCCN[C@@H]1CCN(Cc1cccc(-c3ccccn3)c1)C2	i
Cc1ccc(CNC(=O)CCS(=O)(=O)c2cc3c(cc2C)NC(=O)CO3)cc1	11.5%
CC(=O)N1Cc2ccccc2CC2(CCN(Cc3ccc(C(F)(F)F)nc3)CC2)C1	-17.2%
COCCN1Cc2ccc(NCc3ccccc3)nc2C(C)(C(=O)NCc2ccccc2)C1 (configuration not stated)	-26.5%
O=C1[C@@H]2C[C@@H](CN2CC2CC2)Oc2ccccc2N1Cc1cccnc1	i
COc1ccc(-c2cc(C[C@H]3CNCC[C@H]3CC(=O)NCc3cccnc3)no2)cc1	-8.0%[44.1 µM]
Cc1nn(CCC#N)c(C)c1[C@@H]1C=C[C@@H](NCc2ccc(F)cc2)C1	-15.7%[44.1 µM]
CCCSCCCNC(=O)C1CCCN(C(=O)c2cnn(-c3ccccc3)c2-n2cccc2)C1 (configuration not stated)	-0.7%
COCC(=O)N[C@@H]1CN(C2CCOCC2)CC[C@@H]1CO	4.9%
O=C(NCc1cccnc1)c1nc(-c2ccc(Cl)cc2Cl)c2cnccn12	11.2µM*
Cc1ccc(CNc2ccc3nnc(C4CCC4)n3n2)o1	7.08µM*
COc1cc(NC(=O)C(=O)Nc2ccc3nc4n(c(=O)c3c2)CCCCC4)cc(OC)c1OC	-12.3%
O=S(=O)(Nc1nc2n(n1)C(c1ccccc1)C=C(c1ccc(Cl)cc1)N2)c1ccccc1 (configuration not stated)	26.7%
CCOC(=O)N1CCC(NC(=O)c2ccc3c(c2)N(Cc2cc(C)ccc2C)C(=O)c2ccccc2S3(=O)=O)CC1	11.2µM*
O=C(CN(c1cccc(Br)c1)S(=O)(=O)c1ccccc1)N1CCc2ccccc2C1	i
SMILES	Pf Dd2 growth
COCCN1Cc2ccc(Nc3ccc(OC)cc3)nc2C(C)(C(=O)NC2CCC2)C1 (configuration not stated)	-24.2%[44.1 µM]
CS(=O)(=O)N1CCCC(C(=O)NCCc2ccccc2)CCNC(=O)CC1 (configuration not stated)	-9.1%
CCOc1ccccc1CNC(=O)c1c(OC)cc(=O)n2c1CCCC2	-6.4%
COc1cc(CNC2CCCCC2)ccc1OCC(O)CN1CCSCC1 (configuration not stated)	-13.7%
CN(C)C(=O)c1ccc2c(c1)N(CC(=O)NCc1ccccc1Cl)C(=O)C1CCCCN21 (configuration not stated)	-0.7%
CCOc1ccccc1CNC(=O)C1CCCN(c2nnc(C)c3c(C)n(-c4ccccc4)nc23)C1 (configuration not stated)	40.8%[5.79 µM]
Cc1cc(NC(=O)CN2C(=O)CSc3ccc(S(=O)(=O)N(C)C)cc32)ccc1Br	-2.2%
CCC(=O)N1CCc2c(C(=O)NCCOC)cccc21	-9.9%
Cc1ccc(NC(=O)C2CCCN(S(=O)(=O)c3c(C)nn(C)c3C)C2)c(C)c1 (configuration not stated)	-7.6%
CC1CCC2(CC1)OCC(C(=O)NCc1ccccc1)N2C(=O)c1ccc(Cl)c(Cl)c1 (configuration not stated)	8.91µM*
CCc1ccc(CNC(=O)CN2C(=O)C(c3ccccc3)=NC23CCCC3)cc1	-4.0%
O=C(Nc1ccc(F)c(F)c1)C1CCCN(S(=O)(=O)c2cccc3nonc23)C1 (configuration not stated)	31.4%
O=C(NCc1ccccc1)c1cnc2n1CCN(Cc1ccccc1)CC2	11.4%[44.1 µM]
COc1cc(NC(=O)Cn2c(N3CCc4ccccc4C3)nc(C)cc2=O)cc(OC)c1OC	-22.9%
CN(C)CC(=O)N1Cc2ccccc2CC2(CCCN(CC3CCNCC3)C2)C1 (configuration not stated)	20.1%
COC[C@H]1CCCN1[C@@H]1[C@H](O)[C@H](CO)O[C@@H]1CNC(=O)C1CCCC1	-6.5%[44.1 µM]
C[C@H](NC(=O)C[C@@H]1c2nc(NC(=O)c3ccc(F)cc3)sc2C[C@@H]2[C@](C)(CO)[C@H](O)CC[C@]21C)c1ccccc1	2.51µM*
COc1cccc(CNC(=O)[C@@H]2C[C@@H](O)CN2C2CCN(C(=O)CC3CCCC3)CC2)c1	i
Cc1ccc(N2CCN(S(=O)(=O)c3ccc(Cl)c4ccccc34)CC2)c(C)c1	17.2%
COc1cccc(CNC(=O)CN2CCCN(Cc3ccccc3)S2(=O)=O)c1	17.2%
